In PubChem BioAssay (NCATS):
“And” between values parts separate entries of the source, which are not always exact repeats. Equal values may be shown once. Results filed as inconclusive are left out. Values without a mark were called inactive. The source made the active and inactive calls. Calls follow the shape of the dose curve; as a rule, active = well fitted cell-killing curve with a large enough effect; inconclusive = small, poorly fitted or top-dose-only effect, or effect the other way; inactive = flat fitted curve, though single readings scatter.
% is scaled to controls: 0 for no effect and ±100 for the full control effect.

Assay: qHTS assay for cell viability of HEK293 cells (AID 743288); also: nearly all actives have a fitted effect of over 50% in size
Settings: ATP luminescence (CellTiter-Glo), 18 h, active compounds read low
How it was run: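 Readout is luciferase-coupled ATP content (CellTiter-Glo luminescence, 30 min room temperature) as a measure of metabolically competent cells. Parental HEK293 cells were plated 5 h or more before compound addition, then treated 18 h at 37 C.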
For `CCCCOC(=O)CC(CC(=O)OCCCC)(OC(C)=O)C(=O)OCCCC`, the max response was -16.9%.
Compound `CCCCCCCC/C=C\CCCCCCCCN` has a max response of -0.943%.
In the case of `CC1(COc2ccc(CC3SC(=O)NC3=O)cc2)CCCCC1` (centres undefined), the max response is reported as -6.86%.
For `C=C[C@@]1(C)CC(=O)[C@]2(O)[C@@]3(C)[C@@H](O)CCC(C)(C)[C@@H]3[C@H](O)[C@H](OC(C)=O)[C@@]2(C)O1`, the max response was -8.77%.
In the case of `CCCCCCCCOc1ccc(C(=O)c2ccccc2)c(O)c1`, the max response is reported as -9.08%.
With `C/C=C/c1ccc(O)c(OC)c1` the max response was -4.69% and 11.4%.
Compound `CC(C)(C)CC(C)(C)c1ccc(O)c(-n2nc3ccccc3n2)c1` has a max response of -13.9%.
In the case of `CCCCCCCCCCCCCCCC(=O)O`, the max response is reported as -2.84%.
In the case of `CCOc1ccc(NC(C)=O)cc1`, the max response is reported as -2.1% and -6.16%.
Work on `COc1cc([C@H]2Oc3cc([C@H]4Oc5cc(O)cc(O)c5C(=O)[C@@H]4O)ccc3O[C@@H]2CO)ccc1O` yielded a max response of 5.85%.
In the case of `OC[C@H]1O[C@@H]2O[C@H]3[C@H](O)[C@@H](O)[C@@H](O[C@H]4[C@H](O)[C@@H](O)[C@@H](O[C@H]5[C@H](O)[C@@H](O)[C@@H](O[C@H]6[C@H](O)[C@@H](O)[C@@H](O[C@H]7[C@H](O)[C@@H](O)[C@@H](O[C@H]8[C@H](O)[C@@H](O)[C@@H](O[C@H]1[C@H](O)[C@H]2O)O[C@@H]8CO)O[C@@H]7CO)O[C@@H]6CO)O[C@@H]5CO)O[C@@H]4CO)O[C@@H]3CO`, the max response is reported as -3.67%.
For `CC1(C)OC[C@@H]2O[C@@]3(C(=O)O)OC(C)(C)O[C@H]3[C@@H]2O1`, the max response was -6.28%.
Compound `CN(C)C(=O)Nc1ccc(Cl)c(Cl)c1` has a max response of -11.4%.
Compound `CCCCCCCCCCCCCC(=O)OC(C)C` has a max response of -1.19%.
`C#C[C@]1(O)CC[C@H]2[C@@H]3CCC4=Cc5oncc5C[C@]4(C)[C@H]3CC[C@@]21C` gave a max response of -10.7%.
Compound `O=C(O)c1ccc(S(=O)(=O)N(Cl)Cl)cc1` has a max response of 0.513%.
In the case of `C=C[C@H]1CN2CC[C@H]1C[C@@H]2[C@@H](O)c1ccnc2ccc(OC)cc12`, the max response is reported as -3.56%.
In the case of `CCCCCCCCCCCCCCCCO`, the max response is reported as -3.2%.
`NC(=O)c1ccccc1O` showed a max response of -5%.
In the case of `COc1ccc(C(=O)c2ccccc2)c(O)c1`, the max response is reported as -9.22% and -8.85%.
For `CCCCC(CC)COC(=O)c1ccc(N(C)C)cc1` (centres undefined), the max response was 4.36% and -3.29%.
Work on `COc1ccc(C(Cl)=C(c2ccc(OC)cc2)c2ccc(OC)cc2)cc1` yielded a max response of -29.7%.
In the case of `CCOc1ccccc1C(N)=O`, the max response is reported as 9.95%.
With `CCCN(CCC)S(=O)(=O)c1ccc(C(=O)O)cc1` the max response was 7.44% and -5.93%.
In the case of `NCCNc1cccc2ccccc12`, the max response is reported as -10.4% and -20.5%.

Assay: qHTS assay for cell viability of the p53RE-bla HCT-116 cell line (AID 743292); also: nearly all actives have a fitted effect of over 55% in size
Settings: p53RE-bla HCT-116 viability, ATP luminescence, 16 h; series mostly up to 95 µM; activity change, negative = cytotoxicity: at the top concentration
How it was run: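 Intracellular ATP of p53RE-bla HCT-116 cells measured by luciferase luminescence following 16 h compound incubation at 37 C; DMSO-only wells served as vehicle controls.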
With `CCCCOC(=O)CC(CC(=O)OCCCC)(OC(C)=O)C(=O)OCCCC` the “activity change, negative = cytotoxicity” value was 0.505%.
For `CCCCCCCC/C=C\CCCCCCCCN`, the “activity change, negative = cytotoxicity” value was 25.1%.
With `C=C[C@@]1(C)CC(=O)[C@]2(O)[C@@]3(C)[C@@H](O)CCC(C)(C)[C@@H]3[C@H](O)[C@H](OC(C)=O)[C@@]2(C)O1` the “activity change, negative = cytotoxicity” value was -3.97%.
In the case of `CCCCCCCCOc1ccc(C(=O)c2ccccc2)c(O)c1`, the “activity change, negative = cytotoxicity” value is reported as 1.81%.
With `C/C=C/c1ccc(O)c(OC)c1` the outcome was “inactive”.
For `CCCCCCCCCCCCCCCC(=O)O`, the “activity change, negative = cytotoxicity” value was 2.89%.
For `CCOc1ccc(NC(C)=O)cc1`, the outcome was “inactive”.
With `COc1cc([C@H]2Oc3cc([C@H]4Oc5cc(O)cc(O)c5C(=O)[C@@H]4O)ccc3O[C@@H]2CO)ccc1O` the “activity change, negative = cytotoxicity” value was 5.36%.
For `Oc1ccc(Cl)cc1Cc1cc(Cl)ccc1O`, the “activity change, negative = cytotoxicity” value was -28.4%.
In the case of `OC[C@H]1O[C@@H]2O[C@H]3[C@H](O)[C@@H](O)[C@@H](O[C@H]4[C@H](O)[C@@H](O)[C@@H](O[C@H]5[C@H](O)[C@@H](O)[C@@H](O[C@H]6[C@H](O)[C@@H](O)[C@@H](O[C@H]7[C@H](O)[C@@H](O)[C@@H](O[C@H]8[C@H](O)[C@@H](O)[C@@H](O[C@H]1[C@H](O)[C@H]2O)O[C@@H]8CO)O[C@@H]7CO)O[C@@H]6CO)O[C@@H]5CO)O[C@@H]4CO)O[C@@H]3CO`, the “activity change, negative = cytotoxicity” value is reported as -1.13%.
For `CC1(C)OC[C@@H]2O[C@@]3(C(=O)O)OC(C)(C)O[C@H]3[C@@H]2O1`, the “activity change, negative = cytotoxicity” value was -9.45%.
With `CN(C)C(=O)Nc1ccc(Cl)c(Cl)c1` the “activity change, negative = cytotoxicity” value was 0.764%.
In the case of `CCCCCCCCCCCCCC(=O)OC(C)C`, the “activity change, negative = cytotoxicity” value is reported as -10.1%.
For `C#C[C@]1(O)CC[C@H]2[C@@H]3CCC4=Cc5oncc5C[C@]4(C)[C@H]3CC[C@@]21C`, the “activity change, negative = cytotoxicity” value was -5.7%.
With `O=C(O)c1ccc(S(=O)(=O)N(Cl)Cl)cc1` the “activity change, negative = cytotoxicity” value was 0.192%.
With `C=C[C@H]1CN2CC[C@H]1C[C@@H]2[C@@H](O)c1ccnc2ccc(OC)cc12` the “activity change, negative = cytotoxicity” value was -9.01%.
In the case of `NC(=O)c1ccccc1O`, the “activity change, negative = cytotoxicity” value is reported as -13%.
With `COc1ccc(C(=O)c2ccccc2)c(O)c1` the outcome was “inactive”.
In the case of `Oc1c(Cl)cc(Cl)c(Cl)c1Cc1c(O)c(Cl)cc(Cl)c1Cl`, the outcome is reported as “inactive”.
With `CCCCC(CC)COC(=O)c1ccc(N(C)C)cc1` (centres undefined) the outcome was “inactive”.
With `COc1ccc(C(Cl)=C(c2ccc(OC)cc2)c2ccc(OC)cc2)cc1` the “activity change, negative = cytotoxicity” value was -23.2%.
For `CCOc1ccccc1C(N)=O`, the “activity change, negative = cytotoxicity” value was -8.17%.
For `CCCN(CCC)S(=O)(=O)c1ccc(C(=O)O)cc1`, the outcome was “inactive”.
For `NCCNc1cccc2ccccc12`, the outcome was “inactive”.
